# Biological target: T1, Ephrin type-B receptor 4 (Homo sapiens) (UniProt P54760)
# T1 sequence (whole entry): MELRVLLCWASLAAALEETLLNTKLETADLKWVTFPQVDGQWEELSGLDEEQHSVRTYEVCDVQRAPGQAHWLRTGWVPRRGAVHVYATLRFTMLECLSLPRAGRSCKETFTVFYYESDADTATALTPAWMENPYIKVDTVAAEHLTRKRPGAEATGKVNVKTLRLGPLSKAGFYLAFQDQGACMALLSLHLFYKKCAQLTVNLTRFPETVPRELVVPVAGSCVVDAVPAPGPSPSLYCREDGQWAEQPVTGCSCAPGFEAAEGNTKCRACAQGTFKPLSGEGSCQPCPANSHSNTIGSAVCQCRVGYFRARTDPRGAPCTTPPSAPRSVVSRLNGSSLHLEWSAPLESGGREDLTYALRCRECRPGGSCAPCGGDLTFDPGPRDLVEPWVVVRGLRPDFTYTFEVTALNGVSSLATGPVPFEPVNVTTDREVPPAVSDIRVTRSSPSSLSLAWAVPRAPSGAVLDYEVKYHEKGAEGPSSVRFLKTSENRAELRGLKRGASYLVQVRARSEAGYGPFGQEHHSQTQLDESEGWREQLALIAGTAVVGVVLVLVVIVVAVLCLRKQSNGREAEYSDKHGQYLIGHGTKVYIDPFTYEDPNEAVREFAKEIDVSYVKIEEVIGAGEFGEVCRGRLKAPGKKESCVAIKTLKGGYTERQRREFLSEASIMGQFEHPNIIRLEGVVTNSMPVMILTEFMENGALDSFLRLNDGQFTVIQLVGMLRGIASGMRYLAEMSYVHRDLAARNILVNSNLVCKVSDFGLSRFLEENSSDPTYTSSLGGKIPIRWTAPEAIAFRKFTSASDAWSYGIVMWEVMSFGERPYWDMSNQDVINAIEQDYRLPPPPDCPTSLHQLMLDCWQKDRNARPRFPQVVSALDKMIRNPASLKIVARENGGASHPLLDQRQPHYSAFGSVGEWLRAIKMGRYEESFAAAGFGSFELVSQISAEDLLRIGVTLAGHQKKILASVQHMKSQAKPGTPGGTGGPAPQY
# Conditions: at 1 µM
row,Structure (SMILES),residual activity [%]
1,O=C(CCCc1ccc(-c2ccccc2F)cc1)Nc1ccc(O)cc1,93
2,Nc1ncnc2[nH]nc(Nc3ccc(F)cc3)c12,42
3,Nc1ncnc2c1cnn2-c1ccccc1,95
4,CCCCc1c(-c2ccc(O)cc2)[nH]c2nccnc12,74
5,CN(C)S(=O)(=O)c1ccc2c(c1)/C(=C/c1cc3c([nH]1)CCCC3)C(=O)N2,70
6,O=C(O)/C=C/c1cc(Br)c(Br)c(Br)c1Br,105
7,NC(=O)Nc1sc(-c2ccc(F)cc2)cc1C(N)=O,49

# Biological target: T1, Ephrin type-B receptor 4 (Homo sapiens)
# Conditions: at 10 µM
row,Structure (SMILES),residual activity [%]
1,CCN(CC)CCNC(=O)c1c(C)[nH]c(/C=C2\C(=O)Nc3ccc(Cl)cc32)c1C,35
2,O=c1cc(N2CCOCC2)oc2c1ccc1ccccc12,108
3,CSc1nc(-c2ccc(F)cc2)c(-c2ccnc(NC(C)c3ccccc3)c2)[nH]1 (stereo unspecified),88
4,CC(C)[C@H](CO)Nc1nc(Nc2cc(N)cc(Cl)c2)c2ncn(C(C)C)c2n1,6
5,COc1ccc(COc2ccc(Cc3cnc(N)nc3N)cc2OC)cc1,113
6,Nc1ncnc2c1c(-c1ccc(Oc3ccccc3)cc1)cn2C1CCCC1,89
7,O=C1Cc2c([nH]c3ccc(Br)cc23)-c2ccccc2N1,71
8,CC(C)c1nn(-c2c(Cl)cccc2Cl)c2nc(Cc3ccc(OCCO)cc3)[nH]c(=O)c12,76
9,COc1cc2c(cc1OC)-c1n[nH]c(Nc3cccc(F)c3)c1C2,35
10,COc1cc2ncnc(Nc3cccc(Cl)c3)c2cc1OC,5
11,O=C1NC(=O)c2c1c1c3ccccc3[nH]c1n1cncc21,73
12,CCCCc1c(-c2ccc(OC)cc2)[nH]c2nccnc12,81
13,Cn1sc(=O)n(Cc2ccccc2)c1=O,80
14,Nc1n[nH]c2nc3ccccc3nc12,77
15,CCCC(=O)Oc1ccc2[nH]c(C(=O)c3cc4ccccc4[nH]3)cc2c1,101
16,CC(C)(C)n1nc(Cc2cccc3ccccc23)c2c(N)ncnc21,-3
17,O=C1C(Cl)=C(N2C(=O)CCC2=O)C(=O)c2ccccc21,81
18,COc1ccc(-c2cnc3c(-c4ccsc4)cnn3c2)cc1,122
19,Nc1ncnc2[nH]nc(Nc3ccc(F)cc3)c12,6
20,Nc1ncnc2c1cnn2-c1ccccc1,102
21,CCCCc1c(-c2ccc(O)cc2)[nH]c2nccnc12,16
22,CN(C)S(=O)(=O)c1ccc2c(c1)/C(=C/c1cc3c([nH]1)CCCC3)C(=O)N2,69
23,O=C(O)/C=C/c1cc(Br)c(Br)c(Br)c1Br,90
24,NC(=O)Nc1sc(-c2ccc(F)cc2)cc1C(N)=O,6

# From ChEMBL document CHEMBL2218924, “A broad activity screen in support of a chemogenomic map for kinase signalling research and drug discovery” (Biochem J, 2013)
